{"source": "PubChem BioAssay AID504832", "about": "(National Center for Advancing Translational Sciences (NCATS), 2011)", "note": "About 18,000 (5.8%) of roughly 310,000 compounds were called active. About 22% were inconclusive and are not listed. Only a selection was taken, and actives are over-represented in it overall. A number with no mark means an inactive call. Calls follow the shape of the dose curve; as a rule, active = well fitted inhibition curve with a large enough effect; inconclusive = small, poorly fitted or top-dose-only effect, or another doubt; inactive = no such curve, though single readings can be large or run the other way. % is scaled to controls: 0 for no effect and ±100 for the full control effect; potency is read from the fitted curve at half-maximal effect.", "data": [{"assay": "Primary qHTS for delayed death inhibitors of the malarial parasite plastid, 48 hour incubation", "details": "P. falciparum luciferase growth in erythrocytes; series mostly up to 28.7 µM; activity change, negative = inhibition: at the top concentration", "how_it_was_run": "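First compound was added to culture medium, then infected red cells at 0.1% parasitemia and 2% hematocrit (final). After incubation at 37 C under 5% CO2, luciferase detection reagent was dispensed and light output recorded.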", "units": {"activity change, negative = inhibition": "%"}, "values": [{"compound": "Cc1cc(C)c2nc(-c3ccco3)cc(C(=O)O)c2c1", "activity change, negative = inhibition": 37.6}, {"compound": "O=C(NCCc1ccccn1)c1nc(Cn2cc([N+](=O)[O-])cn2)no1", "activity change, negative = inhibition": 30.2}, {"compound": "Cc1cc(C(C)(C)C)cc(S(=O)(=O)Nc2ccc(C(=O)O)cc2)c1C", "activity change, negative = inhibition": -2.76}, {"compound": "O=C(CCc1nnc(Cc2ccc3c(c2)OCO3)o1)NCCc1ccccc1Cl", "activity change, negative = inhibition": 2.13}, {"compound": "c1ccc(C(c2ccccc2)N2CCN(Cc3nnnn3C3CCCCC3)CC2)cc1", "Potency": "8.28 µM (active)"}, {"compound": "CC(CC(=O)N1CCN(c2ccccc2)CC1)c1ccccc1", "note": "(stereo unspecified)", "activity change, negative = inhibition": -0.834}, {"compound": "COc1ccc(C(C)NC(=O)C23CC4CC(CC(C4)C2)C3)cc1", "note": "(stereo unspecified)", "activity change, negative = inhibition": -3.72}, {"compound": "CSc1ncccc1C(=O)NCc1ccccc1Cl", "activity change, negative = inhibition": 14.7}, {"compound": "COc1cccc(CNCc2ccc3c(c2)OCO3)c1", "activity change, negative = inhibition": -0.266}, {"compound": "Cc1ccccc1NC(=O)CSc1nc2ccc(Nc3nc(N4CCOCC4)nc(N4CCOCC4)n3)cc2s1", "activity change, negative = inhibition": -8.19}, {"compound": "c1ccc2sc(SNC3CCCCC3)nc2c1", "activity change, negative = inhibition": 0.0777}, {"compound": "CCc1nnc(NC(=O)C2CCN(C(=O)c3ccccc3C)CC2)s1", "activity change, negative = inhibition": -2.64}, {"compound": "CCCNC(=O)c1ccc(N2CCC3(CC2)CC(c2ccc(Cl)cc2)=NO3)c([N+](=O)[O-])c1", "activity change, negative = inhibition": -27.8}, {"compound": "CC(=O)NC(CC(=O)Nc1nc(-c2ccccc2)c(C(C)=O)s1)c1ccccc1", "note": "(stereo unspecified)", "activity change, negative = inhibition": -5.25}, {"compound": "Cc1ccc2nc3c(cc(C(=O)NCCc4ccccc4)c(=N)n3CC3CCCO3)c(=O)n2c1", "note": "(stereo unspecified)", "Potency": "2.08 µM (active)"}, {"compound": "CC(C)NC(=O)C(c1ccc(F)cc1)N(C(=O)CCC(=O)Nc1ccccn1)c1ccccc1F", "note": "(stereo unspecified)", "activity change, negative = inhibition": 20.9}, {"compound": "COc1ccc(S(=O)(=O)n2nc(C)c(S(=O)(=O)N3CCOCC3)c2C)cc1", "activity change, negative = inhibition": 10.2}, {"compound": "CN(c1ccccc1)S(=O)(=O)c1cccc(NC(=O)Cc2c(F)cccc2Cl)c1", "activity change, negative = inhibition": -25.5}, {"compound": "COc1ccc(Cl)cc1NC(=O)CNc1ccccc1F", "activity change, negative = inhibition": -15.1}, {"compound": "Cc1cccc(NC(=O)c2sc3nc(N4CCOCC4)c4c(c3c2N)CCCC4)c1", "activity change, negative = inhibition": 24.7}, {"compound": "COC(=O)c1[nH]c2ccc(Br)cc2c1NC(=O)Oc1ccccc1", "activity change, negative = inhibition": -15.2}, {"compound": "CCc1ccc(-c2cc(C)no2)cc1S(=O)(=O)NCCc1ccc(S(N)(=O)=O)cc1", "activity change, negative = inhibition": -28.2}, {"compound": "Cc1ccc(S(=O)(=O)N2CCCCC2)cc1C(=O)N(C)CC(=O)Nc1cccc(F)c1", "activity change, negative = inhibition": 0.872}, {"compound": "Cc1ccc(-c2nnc(SCC(=O)N/N=C/c3cccs3)n2-c2ccc(C)cc2)cc1", "activity change, negative = inhibition": -12.7}, {"compound": "COCCCNC(=S)N(CCN(C)C)Cc1cc2cc3c(cc2[nH]c1=O)OCCO3", "activity change, negative = inhibition": -21.6}, {"compound": "CCc1noc(C)c1C(=O)Nc1nc2ccc(OC)cc2s1", "activity change, negative = inhibition": 42.1}, {"compound": "COc1ccc(C(=O)NCc2nnc(SCC(=O)Nc3cccc(OC)c3)o2)cc1", "activity change, negative = inhibition": 15.9}, {"compound": "COC(=O)c1ccccc1NC(=O)Cn1nc(C(F)(F)F)c2c1CCC2", "activity change, negative = inhibition": -16.9}, {"compound": "COc1ccc(NC(=O)CCCC(=O)c2ccccc2)cc1", "activity change, negative = inhibition": 11.9}, {"compound": "CCC(=O)Nc1ccc2c(c1)nc(CCN1CCN(C)CC1)n2C", "activity change, negative = inhibition": 8.09}, {"compound": "CC1(C)CC(N2CCN(C(c3ccccc3)c3ccccc3)CC2)=CC(=[N+]2CCCCC2)C1", "Potency": "0.415 µM (active)"}, {"compound": "O=C(Nc1ccc(S(=O)(=O)N2CCCC2)cc1Cl)C1=COCCO1", "activity change, negative = inhibition": -19.6}, {"compound": "Cc1cccc(COc2ccccc2/C=N/Nc2ccc([N+](=O)[O-])cc2)c1", "activity change, negative = inhibition": -89.6}, {"compound": "COc1ccc(-c2nn(-c3ccccc3)cc2C(=O)Nc2nc(CC(C)=O)ns2)cc1", "activity change, negative = inhibition": -13.6}, {"compound": "Cn1c(N)c(C(=O)COC(=O)COc2ccc(Cl)cc2)c(=O)n(C)c1=O", "activity change, negative = inhibition": 20.5}, {"compound": "Cc1cc(=O)oc2c3c(cc(OCC(=O)N[C@H](C(=O)O)c4ccccc4)c12)OC(C)(C)CC3", "activity change, negative = inhibition": 5.58}, {"compound": "O=S(=O)(c1ccc(SCc2ccccc2)nc1)N1CCCCCC1", "activity change, negative = inhibition": -6.45}, {"compound": "CCOC(=O)N1CCN(C(=O)CSc2nc(=O)n3cccc(C)c3n2)CC1", "activity change, negative = inhibition": -0.362}, {"compound": "O=C(CN(C(=O)c1nsc(Cl)c1Cl)c1cccc(F)c1)NC1CCCC1", "activity change, negative = inhibition": 2.6}, {"compound": "CN(C)CC/C=C1\\c2ccccc2CSc2ccccc21", "Potency": "10.4 µM (active)"}, {"compound": "CCCc1nc2ccccc2c(C(=O)OCc2nnc(-c3cc(OC)c(OC)c(OC)c3)o2)c1CC", "Potency": "4.65 µM (active)"}, {"compound": "COc1ccc(C(=O)NNc2cc(C)nc(NNC(=O)c3ccc(OC)cc3)n2)cc1", "activity change, negative = inhibition": 58}, {"compound": "COc1ccc2c(c1)OC(O)(C(F)(F)C(F)F)CC2=O", "note": "(stereo unspecified)", "Potency": "3.29 µM (active)"}, {"compound": "CCc1nnc(NS(=O)(=O)c2ccc(N=Cc3c(C)[nH]n(-c4ccc(C)cc4)c3=O)cc2)s1", "activity change, negative = inhibition": 1.12}, {"compound": "C=CCCC(=O)Nc1nc(C)c(-c2csc(Nc3ccc(Cl)cc3)n2)s1", "Potency": "1.47 µM (active)"}, {"compound": "O=C(N/N=C/c1c[nH]c2ccccc12)c1ccccc1O", "activity change, negative = inhibition": -19.7}, {"compound": "CCN(CC)c1ccc2oc(=O)c(C)nc2c1", "Potency": "1.47 µM (active)"}, {"compound": "COc1ccc(C(=O)C2CCCN(C(=O)c3cc(C)on3)C2)cc1F", "note": "(stereo unspecified)", "activity change, negative = inhibition": 42.1}, {"compound": "COc1ccc(CNS(=O)(=O)c2ccc(NC(=O)N3CCCCC3)cc2)cc1", "activity change, negative = inhibition": -5.79}, {"compound": "Cc1ccc(C(=O)NCCN2CCOCC2)cc1C", "activity change, negative = inhibition": 0}, {"compound": "CCCCOc1ccc(N(CC(=O)NCC2CCCO2)C(=O)CCC(=O)Nc2cc(C)ccn2)cc1", "note": "(stereo unspecified)", "Potency": "9.28 µM (active)"}]}]}
